The text below walks through data of PubChem BioAssay (NCI).

Compounds without any hit were thinned out: in the full panel of roughly 83,000, 20% have a hit.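 48-hour exposure, single concentration, 96-well plates; percent growth endpoint where 0 means no net growth. Active: below 10.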 Values without a mark were called inactive. Activity calls are given as the source filed them.

In this assay the test system is SK-MEL-2 melanoma. The assay is described as follows: NCI-60 one-dose screen, 48 h (100 = growth as untreated, 0 = no growth, -100 = all killed). The conditions noted are these: 10 µM unless noted. As to the method:
Growth inhibition of the SK-MEL-2 human tumor cell line is measured as a screen for anti-cancer activity. Cells are grown in 96 well plates and exposed to the test compound for 48 hours. Compounds are tested at a single concentration, which is 10^-5 M for most compounds. The reported endpoint is percent growth (GI% or GIPRCNT), where numbers from 0 - 100% represent growth inhibition, and numbers from -100% - 0 represent cell death. For example, a value of 40 represents 60% growth inhibition. A value of 0 means no net growth occurred over the course of the experiment. A value of -40 indicates 40% of cells at the beginning of the experiment died by the end of the experiment. A value of -100 means all cells are dead at the end of the experiment.
NCI-60 Human Tumor Cell Lines Screen was performed using the standard one-dose NCI protocol, which is described in more detail at https://dtp.cancer.gov/discovery_development/nci-60/default.htm.
Compounds with GIPRCNT values below 10 were considered active. Activity score was based on GIPRCNT using the following formula: […]
Score is 0 for GIPRCNT values of 100 or above, 50 for GIPRCNT values of 0, and 100 for GIPRCNT values of -100.
With `O=C(c1ccccc1)c1ccccc1Cl`, the growth was 100%.

Consider `S=C(c1ccccc1)N1CCN(c2cccc(Cl)c2)CC1`, for which the growth was 100%.

Turning to `O=C(Nc1nc(-c2ccc(Cl)cc2)cs1)c1cc(O)c(O)c(O)c1`, the growth is 31.9%.

On to `CC1=NN(c2ccccc2Cl)C(=O)/C1=C\c1cn(S(=O)(=O)c2ccc(C)cc2)c2ccccc12`, for which the growth is 114%.

Take `COc1ccc(-c2noc(N)c2-c2cc(OC)c3c(c2)OCO3)cc1`: the growth was -1.35% (active).

Take `ClC1=C(Cl)C(=C2C(Cl)=C(Cl)C(Cl)=C2Cl)C(Cl)=C1Cl`: the growth is 95.8%.

On to `O=C1c2ccccc2C(=O)c2c1cccc2-n1nnc2ccccc21`, for which the growth was 79.3%.

As for `COc1ccc(-n2nc3c(c2-c2ccc(OC)c(OC)c2)-c2oncc2CC3)cc1`, the growth was 92.8%.

In the case of `Oc1ccc(Cc2ccc(O)c(C3CC(c4ccc(Cl)cc4)=NN3)c2)cc1C1CC(c2ccc(Cl)cc2)=NN1` (stereo not given), the growth was -10.8% (active).

For `O=C(C(=O)N1CCCCC1)c1ccc(OC2OC(CO)C(O)C(O)C2O)cc1` (stereo not given), the growth is 99.4%.

`CC(C)[C@H]1CC[C@H]2[C@@H](CC[C@H]3[C@](C)(CN)CCC[C@]23C)C1`: the growth was 80.3%.

Consider `Clc1nc(Cl)c2ncn(-c3ccccc3)c2n1`, for which the growth was 17.8%.

Turning to `O=C1C(Cl)=C(N=Nc2c(Cl)c(O)c3ccccc3c2O)C(=O)c2ccccc21`, the growth was 98.5%.

In the case of `O=C(/C(=C/c1cccc([N+](=O)[O-])c1)c1ccccc1)c1ccccc1`, the growth is 28.8%.

In the case of `CC[C@H](C)C(=O)O[C@H]1C[C@@H](C)C=C2C=C[C@H](C)[C@H](CC[C@@H]3C[C@@H](O)CC(=O)O3)[C@H]21`, the growth was 36.8%.

Consider `Cc1c(C(N)=O)sc2c1c(=O)n(Cc1ccccc1)c1nnc(SCC(=O)Nc3ccc(Cl)cc3)n21`, for which the growth was 0.559% (active).

In the case of `O=C(Nc1ccc(Cl)cc1)Nc1ccc(Oc2nncc3ccccc23)cc1`, the growth was 12.4%.

On to `CCCCN(CCCC)CCCOC(=O)c1ccc(N)cc1`, for which the growth was 85.1%.

As to `CCN(CC)CCCNCCCNc1cc(OC)cc2cccnc12`, the growth was 101%.

In the case of `CCCc1cccc(CCC)c1O`, the growth is 133%.

With `O=C1/C(=N/O)CCc2ccccc21`, the growth is 113%.

For the compound `OC(CCC(O)(c1ccccc1)c1ccccc1)(c1ccccc1)c1ccccc1`, the growth is 97.5%.

Regarding `NC(N)=NC(N)=NCCCc1ccccc1`, the growth was 70.7% [100 µM].

For `O=C1C2C3C=CC(O3)C2C(=O)N1Nc1ccccc1` (stereo not given), the growth is 133%.

In the case of `CCCCCCCCCCCCCCCCCC1=NC(C)(C)CN1CCO`, the growth was -66.2% (active).

In the case of `COc1ccc2c(c1)nc(N)c1c3cc(C)c(C)cc3cn21`, the growth was 84.4%.

As for `CCOC(=O)c1c(C)nc(C)c(C(=O)OCC)c1-c1cccnc1`, the growth was 110%.

For `COc1cc(OC)c2cc(C(=O)O)c(=O)oc2c1`, the growth is -11% (active).

Turning to `c1ccc2c(c1)[nH]c1c2cc[n+]2cc3c(cc12)CCCC3`, the growth is -8.25% (active).

`COc1cc(/C=C/C(=O)c2c(-c3ccc(F)cc3)nc3sc(C)nn23)cc(OC)c1OC`: the growth was -26.5% (active).

On to `Cc1cc2cn3c4cccnc4[nH]c(=O)c3c2cc1C`, for which the growth was 58.2%.

In the case of `CC(=O)NCCSC(=O)C(=O)SCCNC(C)=O`, the growth is 19%.

Consider `Nc1ccc2c3c(cccc13)-c1ccccc1-2`, for which the growth was 105%.

Turning to `COc1ccc2c(c1)C(=O)/C(=C/c1ccc([N+](=O)[O-])s1)O2`, the growth is -49.1% (active).

Turning to `CCCC[N+](CCCC)=c1ccc2nc3c(C)cc(N(CC)CC)cc3sc-2c1`, the growth is -51% (active).

Consider `Cn1[nH]cc(/C=N/C(N)=O)c1=O`, for which the growth was 109%.

Consider `CCCCCCCCCCCCCCCCN=C(CC(=O)O)C(=O)O`, for which the growth was 92.8%.

Consider `CCCCCCC/C(=N\N=C(N)N)c1ccc(O)cc1`, for which the growth was 48.3%.

Turning to `CC[C@@H]1OC(=O)[C@H](C)[C@@H](O[C@H]2C[C@@](C)(OC)[C@@H](O)[C@H](C)O2)[C@H](C)[C@@H](O[C@@H]2O[C@H](C)C[C@H](N(C)C)[C@H]2O)[C@](C)(O)C[C@@H](C)[C@@H]2N[C@@H](COCCOC)O[C@H]([C@H]2C)[C@]1(C)O`, the growth is 121%.

As for `COc1cc(C2=NN(C(C)=O)C(c3ccc(OC(C)=O)cc3OC(C)=O)O2)c(OC(C)=O)c2ccccc12` (stereo not given), the growth was 24.9%.
